# PubChem BioAssay (Tox21)
# Inconclusive results are not listed. Where a call stands in place of a potency, no number is given. Values without a mark were called inactive. Calls of active or inactive are those of the source. Calls follow the shape of the dose curve; as a rule, active = well fitted inhibition curve with a large enough effect in the repeat runs; inconclusive = weak or mixed curves; inactive = no such curve, though single readings can be large or run the other way.
# Biological target: Cytochrome P450 3A4 (Homo sapiens) (UniProt P08684)
# Sequence (P08684 whole entry, looked up): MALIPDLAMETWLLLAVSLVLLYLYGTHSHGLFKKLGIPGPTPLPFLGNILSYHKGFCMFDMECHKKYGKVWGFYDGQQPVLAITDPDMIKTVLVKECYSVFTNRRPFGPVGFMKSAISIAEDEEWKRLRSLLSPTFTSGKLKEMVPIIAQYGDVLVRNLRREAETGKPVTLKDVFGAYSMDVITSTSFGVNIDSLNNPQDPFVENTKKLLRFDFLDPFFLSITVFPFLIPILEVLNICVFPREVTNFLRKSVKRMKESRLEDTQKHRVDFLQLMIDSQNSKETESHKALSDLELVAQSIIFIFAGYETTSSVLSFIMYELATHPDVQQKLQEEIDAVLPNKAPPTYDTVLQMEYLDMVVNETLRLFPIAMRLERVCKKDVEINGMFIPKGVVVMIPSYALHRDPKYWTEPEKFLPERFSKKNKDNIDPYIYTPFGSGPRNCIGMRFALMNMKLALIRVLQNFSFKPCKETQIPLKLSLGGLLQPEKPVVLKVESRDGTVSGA
# Experiment: Cytochrome P450 Family 3 Subfamily A Member 4 (CYP3A4) small molecule antagonists: luciferase reporter qHTS assay (AID 1671201); also: nearly all actives have a fitted effect of over 50% in size
# Details: P450-Glo CYP3A4 enzyme, luciferin luminescence, 1 h; series mostly up to 115 µM
# Outline: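 Proluciferin-to-luciferin conversion by CYP3A4, NADPH-regenerated, 1 h RT; luminescence read as RLU. Ketoconazole as control.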
# Potency is read from the fitted curve at half-maximal effect.
SMILES,Potency,"activity change, negative = inhibition"
CC(=O)Nc1ccc(S(=O)(=O)Nc2cc(C)on2)cc1,inactive,–
CCCCS,inactive,–
COCc1nnc(-c2ccc[n+]([O-])c2)n1-c1c(Cl)c(Cl)cc2[nH]c(=O)c(=O)[nH]c12,6.33 µM (active),–
Cc1ccc(Br)cc1,inactive,–
CCCC(=O)OC,inactive,–
c1coc(Cn2cccc2)c1,inactive,–
CCOC(=O)[C@H](CCc1ccccc1)N[C@H]1CS[C@H](c2cccs2)CN(CC(=O)O)C1=O,inactive,–
COc1ccc(Cl)cc1C,inactive,–
CCC(=O)OCCOc1ccccc1,inactive,–
Cc1cc(O)c(Cl)cc1C,inactive,–
NNC(=O)OCc1ccccc1,inactive,–
CO/N=C(\C(=O)O)c1csc(NC(=O)CCl)n1,inactive,–
COC(C)(C)CC(C)=O,inactive,–
Cc1ccccc1C#N,inactive,–
COC(=O)c1ccc(NC(C)=O)cc1OC,inactive,–
CCOC(=O)c1ccc(N(C)C)cc1,inactive,–
O=C(O)CCCCCCCCCC(=O)O,inactive,–
CC(C)(C)NCC(O)COc1cccc2c1CCC(=O)N2 (stereo not given),inactive,–

SMILES,Potency,"activity change, negative = inhibition"
O=C(O)Cc1ccccc1Oc1ccc(Cl)cc1Cl,inactive,–
Clc1cc(Cl)c(Cl)c(Cl)c1Cl,inactive,–
CCCCCCCCCCCCCCCCN(C)C,–,-0.256% [at 10.5 µM]
CCOC(=O)CC,inactive,–
Cc1ccc2cccnc2c1,inactive,–
CC(O)C(CO)C(C)O (stereo not given),inactive,–
C[Si](C)(C)O[Si](O)(O)O,inactive,–
CCCCCCC(=O)c1ccccc1,inactive,–
CCCCC(CC)COC(=O)CC#N (stereo not given),39.9 µM (active),–
Cc1cc(C)c(N)c(Cl)c1,inactive,–
CC(C)C[P+](C)(CC(C)C)CC(C)C,inactive,–
CC(=O)c1ccc(O)c(C(N)=O)c1,inactive,–
CC(=O)OC/C=C(/C)CCC=C(C)C,inactive,–
C=CC(=O)CC,inactive,–
CCCc1ccc(O)c(OC)c1,inactive,–
C/C=C/C(=O)CCCC,56.4 µM (active),–
C/C(Cl)=C/CCl,inactive,–
